# Assay results published in PubChem BioAssay (EPA / NIEHS).
# Calls of active or inactive are those of the source. How the source made its calls: active means hit-call score of the fitted dose curve at least 0.9, where 1 is the maximum; inactive means score below 0.9.
# Read-out: Hypoxia-inducible factor 1-alpha (Homo sapiens) (UniProt Q16665)
# Assay: LTEA_HepaRG_HIF1A: Life Technologies and Expression Analysis (LTEA) Assay for Hypoxia-inducible factor 1 (HIF1A) Trancription factor using HepaRG (AID 2283503);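 further: HIF1A transcript by TaqMan qRT-PCR normalized to ACTB GAPDH and POLR2A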
# Settings: mRNA level, 48 h; actives raise or lower the signal
# In short: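 Gain- or loss-of-signal HIF1A mRNA changes are fitted against a DMSO baseline. HepaRG cultures receive eight concentrations, highest 100 uM, for 48 h in serum-free induction medium with 0.5% DMSO.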
# Sequence of Hypoxia-inducible factor 1-alpha (Homo sapiens) (Q16665 whole entry, looked up): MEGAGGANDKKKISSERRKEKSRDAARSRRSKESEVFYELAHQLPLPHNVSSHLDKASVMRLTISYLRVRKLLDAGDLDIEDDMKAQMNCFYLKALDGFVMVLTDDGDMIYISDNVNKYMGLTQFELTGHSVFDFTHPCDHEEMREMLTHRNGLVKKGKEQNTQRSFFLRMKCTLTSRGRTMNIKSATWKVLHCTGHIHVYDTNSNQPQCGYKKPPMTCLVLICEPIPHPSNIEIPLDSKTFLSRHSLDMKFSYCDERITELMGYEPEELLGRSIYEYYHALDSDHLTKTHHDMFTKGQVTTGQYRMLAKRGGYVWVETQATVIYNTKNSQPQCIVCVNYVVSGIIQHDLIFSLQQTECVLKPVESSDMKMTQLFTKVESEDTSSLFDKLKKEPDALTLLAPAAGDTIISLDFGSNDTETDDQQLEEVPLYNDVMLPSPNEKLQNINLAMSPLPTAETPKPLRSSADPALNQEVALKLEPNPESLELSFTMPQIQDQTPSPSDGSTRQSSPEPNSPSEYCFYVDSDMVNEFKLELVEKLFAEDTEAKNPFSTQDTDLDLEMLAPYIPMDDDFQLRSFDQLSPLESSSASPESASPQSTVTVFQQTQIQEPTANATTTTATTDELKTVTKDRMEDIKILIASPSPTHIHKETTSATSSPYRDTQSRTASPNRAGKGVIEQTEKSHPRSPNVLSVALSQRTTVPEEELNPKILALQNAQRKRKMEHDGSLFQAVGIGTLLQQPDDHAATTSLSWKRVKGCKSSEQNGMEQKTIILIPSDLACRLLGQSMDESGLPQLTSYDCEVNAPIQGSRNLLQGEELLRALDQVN
SMILES,AC50,outcome
NC(=O)N1C(=O)C(C(=O)c2cc(Cl)cs2)c2cc(F)c(Cl)cc21 (configuration not stated),22.7 µM (active),–
COc1ccc([N+](=O)[O-])cc1N,–,inactive
CCCCCCCCCCCCN1CCCC1=O,–,inactive
O=C(OCCOCCOC(=O)c1ccccc1)c1ccccc1,–,inactive
Oc1cccc(O)c1,–,inactive
CCCCCCCCOC(=O)CCCCCCCCC(=O)OCCCCCCCC,–,inactive
COCC(C)O (configuration not stated),–,inactive
OC1CCC(C2CCCCC2)CC1 (configuration not stated),–,inactive
O=C(O)c1ccccc1C(c1ccc(O)cc1)c1ccc(O)cc1,–,inactive
CCCCCCCCCCCCc1ccccc1S(=O)(=O)O,14.4 µM (active),–
NC(=O)N(O)[C@@H]1C=C[C@H](Oc2cccc(Oc3ccc(F)cc3)c2)C1,78.7 µM (active),–
C=C(C)C(=O)OCCC(F)(F)C(F)(F)C(F)(F)C(F)(F)C(F)(F)C(F)(F)F,–,inactive
c1ccc2c(c1)Cc1ccccc1-2,–,inactive
COCC(C)OCC(C)O (configuration not stated),–,inactive
N#C[C@@H]1CC(F)(F)CN1C(=O)CNC1CC2CCC(C1)N2c1ncccn1 (some centres not stated),–,inactive
CCCOC(=O)c1ccc(O)cc1,–,inactive
CCCCC(CC)COC(=O)CCCCC(=O)OCC(CC)CCCC (configuration not stated),–,inactive
O=C(O)Cc1cc(I)c(Oc2cc(I)c(O)c(I)c2)c(I)c1,21.5 µM (active),–
CCCCOCCO,–,inactive
COC(=O)CCCCC(=O)OC,–,inactive
CC(C)CCCCCCOC(=O)CCCCC(=O)OCCCCCCC(C)C,–,inactive
CCCCCCC(=O)O,–,inactive
CC#C[C@]1(O)CC[C@H]2[C@@H]3CCC4=CC(=O)CCC4=C3[C@@H](c3ccc(N(C)C)cc3)C[C@@]21C,85.5 µM (active),–
CC(=O)CC(C)(C)O,–,inactive
CC(C)(C)CC(C)(C)c1ccc(O)c(-n2nc3ccccc3n2)c1,–,inactive
CCC(C)(C)C1CCC(O)CC1 (configuration not stated),–,inactive

# Read-out: 3-Hydroxy-3-Methylglutaryl-CoA Synthase 2 (HMGCS2), HMGCS2 (gene 3158)
# Assay: LTEA_HepaRG_HMGCS2: Life Technologies and Expression Analysis (LTEA) Assay for 3-Hydroxy-3-Methylglutaryl-CoA Synthase 2 (HMGCS2) using HepaRG (AID 2283504)
# Settings: mRNA level, 48 h; actives raise or lower the signal
# In short: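 This steatosis marker was read as HMGCS2 mRNA change in HepaRG cells treated 48 h with up to 100 uM chemical. Normalisation used housekeeping genes; activity in either direction was fitted relative to 0.5% DMSO vehicle.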
SMILES,AC50,outcome
CC[C@H](c1ccc(O)cc1)[C@@H](CC)c1ccc(O)cc1,79.4 µM (active),–
NC(=O)N1C(=O)C(C(=O)c2cc(Cl)cs2)c2cc(F)c(Cl)cc21 (configuration not stated),20.7 µM (active),–
CN1CCC[C@H]1c1cccnc1,–,inactive
C#C[C@]1(O)CC[C@H]2[C@@H]3CCC4=CC(=O)CC[C@@H]4[C@H]3CC[C@@]21C,–,inactive
COc1ccc([N+](=O)[O-])cc1N,–,inactive
CCCCCCCCCCCCN1CCCC1=O,–,inactive
O=C(OCCOCCOC(=O)c1ccccc1)c1ccccc1,–,inactive
Oc1cccc(O)c1,–,inactive
CCCCCCCCOC(=O)CCCCCCCCC(=O)OCCCCCCCC,–,inactive
COCC(C)O (configuration not stated),–,inactive
OC1CCC(C2CCCCC2)CC1 (configuration not stated),–,inactive
O=C(O)c1ccccc1C(c1ccc(O)cc1)c1ccc(O)cc1,–,inactive
CCCCCCCCCCCCc1ccccc1S(=O)(=O)O,83.1 µM (active),–
NC(=O)N(O)[C@@H]1C=C[C@H](Oc2cccc(Oc3ccc(F)cc3)c2)C1,40.6 µM (active),–
C=C(C)C(=O)OCCC(F)(F)C(F)(F)C(F)(F)C(F)(F)C(F)(F)C(F)(F)F,–,inactive
c1ccc2c(c1)Cc1ccccc1-2,–,inactive

SMILES,AC50,outcome
COCC(C)OCC(C)O (configuration not stated),–,inactive
N#C[C@@H]1CC(F)(F)CN1C(=O)CNC1CC2CCC(C1)N2c1ncccn1 (some centres not stated),–,inactive
CCCOC(=O)c1ccc(O)cc1,–,inactive
CCCCC(CC)COC(=O)CCCCC(=O)OCC(CC)CCCC (configuration not stated),–,inactive
O=C(O)Cc1cc(I)c(Oc2cc(I)c(O)c(I)c2)c(I)c1,49.5 µM (active),–
CCCCOCCO,–,inactive
COC(=O)CCCCC(=O)OC,–,inactive
CC(C)CCCCCCOC(=O)CCCCC(=O)OCCCCCCC(C)C,–,inactive
O=c1c(-c2ccc(O)cc2)coc2cc(O)ccc12,–,inactive
CCCCCCC(=O)O,–,inactive
CC1=C(/C=C/C(C)=C/C=C/C(C)=C/C(=O)O)C(C)(C)CCC1,23.9 µM (active),–
CC#C[C@]1(O)CC[C@H]2[C@@H]3CCC4=CC(=O)CCC4=C3[C@@H](c3ccc(N(C)C)cc3)C[C@@]21C,75.9 µM (active),–
CC(=O)CC(C)(C)O,–,inactive
CC(C)(C)CC(C)(C)c1ccc(O)c(-n2nc3ccccc3n2)c1,50 µM (active),–
CCC(C)(C)C1CCC(O)CC1 (configuration not stated),–,inactive

# Read-out: HGF (gene 3082)
# Assay: LTEA_HepaRG_HGF: Life Technologies and Expression Analysis (LTEA) Assay for Hepatocyte Growth Facto (HGF) using HepaRG (AID 2283505)
# Settings: mRNA level, 48 h; actives raise or lower the signal
# In short: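 Using HepaRG monolayers kept in 0.5% DMSO, chemicals were tested in duplicate over eight half-log concentrations from 100 uM for 48 h. Endpoint: HGF mRNA change relative to DMSO, normalized to ACTB/GAPDH/POLR2A.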
SMILES,outcome,AC50
CC[C@H](c1ccc(O)cc1)[C@@H](CC)c1ccc(O)cc1,inactive,–
NC(=O)N1C(=O)C(C(=O)c2cc(Cl)cs2)c2cc(F)c(Cl)cc21 (configuration not stated),inactive,–
CN1CCC[C@H]1c1cccnc1,inactive,–
COc1ccc([N+](=O)[O-])cc1N,inactive,–
CCCCCCCCCCCCN1CCCC1=O,inactive,–
O=C(OCCOCCOC(=O)c1ccccc1)c1ccccc1,inactive,–
Oc1cccc(O)c1,inactive,–
CCCCCCCCOC(=O)CCCCCCCCC(=O)OCCCCCCCC,inactive,–
COCC(C)O (configuration not stated),inactive,–
OC1CCC(C2CCCCC2)CC1 (configuration not stated),inactive,–
O=C(O)c1ccccc1C(c1ccc(O)cc1)c1ccc(O)cc1,inactive,–
CCCCCCCCCCCCc1ccccc1S(=O)(=O)O,inactive,–
NC(=O)N(O)[C@@H]1C=C[C@H](Oc2cccc(Oc3ccc(F)cc3)c2)C1,inactive,–
C=C(C)C(=O)OCCC(F)(F)C(F)(F)C(F)(F)C(F)(F)C(F)(F)C(F)(F)F,inactive,–
c1ccc2c(c1)Cc1ccccc1-2,inactive,–
COCC(C)OCC(C)O (configuration not stated),inactive,–
N#C[C@@H]1CC(F)(F)CN1C(=O)CNC1CC2CCC(C1)N2c1ncccn1 (some centres not stated),inactive,–
CCCOC(=O)c1ccc(O)cc1,inactive,–
CCCCC(CC)COC(=O)CCCCC(=O)OCC(CC)CCCC (configuration not stated),inactive,–
O=C(O)Cc1cc(I)c(Oc2cc(I)c(O)c(I)c2)c(I)c1,–,52.7 µM (active)
CCCCOCCO,inactive,–
COC(=O)CCCCC(=O)OC,inactive,–
CC(C)CCCCCCOC(=O)CCCCC(=O)OCCCCCCC(C)C,inactive,–
O=c1c(-c2ccc(O)cc2)coc2cc(O)ccc12,inactive,–
CCCCCCC(=O)O,inactive,–
CC1=C(/C=C/C(C)=C/C=C/C(C)=C/C(=O)O)C(C)(C)CCC1,inactive,–
CC#C[C@]1(O)CC[C@H]2[C@@H]3CCC4=CC(=O)CCC4=C3[C@@H](c3ccc(N(C)C)cc3)C[C@@]21C,–,85.2 µM (active)
CC(=O)CC(C)(C)O,inactive,–
CC(C)(C)CC(C)(C)c1ccc(O)c(-n2nc3ccccc3n2)c1,inactive,–
CCC(C)(C)C1CCC(O)CC1 (configuration not stated),inactive,–
